Assay [1] deals with PRMT1 (protein arginine N-methyltransferase 1). Description: PRMT1 binders on small-molecule microarrays, primary screen, biochemical, small-molecule microarray, 635 nm fluorescence (AID 1088).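 Further: binding of Prmt1 protein to compounds spotted on small-molecule microarray slides.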 The note with it: small-molecule microarray binding, higher = more signal.
Assay [2] can be described thus: yeast growth modulation, basal conditions, primary screen, YJM789 clinical isolate, OD600, 24 h (AID 1089).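 Further: growth of clinical yeast isolate S. cerevisiae YJM 789 seeded 1000 cells per well; test concentration not given here.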 The note with it: S. cerevisiae YJM789 growth, higher = more signal, called active from +8 up or from −8 down.
The nature of assay [3]: fission yeast growth modulation, primary screen, strain 972, OD600, 24 h, no modulator (AID 1090).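 Further: basal condition with compound alone and no growth modifier present; test concentration not given here.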 The settings on record: S. pombe 972 growth, higher = more signal, called active from +8 up or from −8 down.
The nature of assay [4]: S. cerevisiae growth modulation with rapamycin, primary screen, strain BY4716, OD600, 96 h (AID 1091). Further: test concentration not given here. The settings on record: higher = more signal, called active from +8 up or from −8 down.
Assay [5] has as its target Torsin-1A-interacting protein 2 (Homo sapiens) (UniProt Q8NFQ8). As to the kind of experiment: LULL1 binders on small-molecule microarray, primary screen, cell lysate, human LULL1 lysate, 635/667 nm fluorescence (AID 1092).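 Further: probe is lysate of COS7 cells overexpressing human LULL1; score merges per-feature 667 nm fluorescence with signal-to-noise.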 The note with it: hLULL1 lysate binding, 635 nm fluorescence, higher = more signal.
Assay [6] is described as follows: E. coli growth modulation, two-sided OD650, primary screen, E. coli filamentation project, strain DRC41, 24 h (AID 1093).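 Further: MC1000 strain lacking acrAB efflux and sulA so SOS filamentation is blocked; test concentration not given here.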 The settings on record: OD650, 24 h, higher = more signal, called active from +8 up or from −8 down.
The nature of assay [7]: small-molecule microarray binders of probe aLefty2, primary screen, biochemical, biotinylated probe, 635/667 nm fluorescence (AID 1094).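 Further: score merges spot fluorescence near 667 nm with spot signal-to-noise ratio.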 The settings on record: higher = more signal.
In assay [8] the test system is Noggin (protein binding on small-molecule microarray). Description: Noggin binders on small-molecule microarray, primary screen, biochemical, 635/667 nm fluorescence (AID 1095).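 Further: score merges 667 nm feature fluorescence with signal to noise over triplicate slides.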 The settings on record: 635 nm fluorescence, higher = more signal.
Assay [9] deals with Neurogenic locus notch homolog protein 3 (Homo sapiens) (UniProt Q9UM47). Description: NOTCH3 binders on small-molecule microarray, primary screen, biochemical, 635/667 nm fluorescence (AID 1096). The settings on record: NOTCH3 binding, 635 nm fluorescence, higher = more signal.
Sequence of Neurogenic locus notch homolog protein 3 (Homo sapiens) (Q9UM47 whole entry, looked up): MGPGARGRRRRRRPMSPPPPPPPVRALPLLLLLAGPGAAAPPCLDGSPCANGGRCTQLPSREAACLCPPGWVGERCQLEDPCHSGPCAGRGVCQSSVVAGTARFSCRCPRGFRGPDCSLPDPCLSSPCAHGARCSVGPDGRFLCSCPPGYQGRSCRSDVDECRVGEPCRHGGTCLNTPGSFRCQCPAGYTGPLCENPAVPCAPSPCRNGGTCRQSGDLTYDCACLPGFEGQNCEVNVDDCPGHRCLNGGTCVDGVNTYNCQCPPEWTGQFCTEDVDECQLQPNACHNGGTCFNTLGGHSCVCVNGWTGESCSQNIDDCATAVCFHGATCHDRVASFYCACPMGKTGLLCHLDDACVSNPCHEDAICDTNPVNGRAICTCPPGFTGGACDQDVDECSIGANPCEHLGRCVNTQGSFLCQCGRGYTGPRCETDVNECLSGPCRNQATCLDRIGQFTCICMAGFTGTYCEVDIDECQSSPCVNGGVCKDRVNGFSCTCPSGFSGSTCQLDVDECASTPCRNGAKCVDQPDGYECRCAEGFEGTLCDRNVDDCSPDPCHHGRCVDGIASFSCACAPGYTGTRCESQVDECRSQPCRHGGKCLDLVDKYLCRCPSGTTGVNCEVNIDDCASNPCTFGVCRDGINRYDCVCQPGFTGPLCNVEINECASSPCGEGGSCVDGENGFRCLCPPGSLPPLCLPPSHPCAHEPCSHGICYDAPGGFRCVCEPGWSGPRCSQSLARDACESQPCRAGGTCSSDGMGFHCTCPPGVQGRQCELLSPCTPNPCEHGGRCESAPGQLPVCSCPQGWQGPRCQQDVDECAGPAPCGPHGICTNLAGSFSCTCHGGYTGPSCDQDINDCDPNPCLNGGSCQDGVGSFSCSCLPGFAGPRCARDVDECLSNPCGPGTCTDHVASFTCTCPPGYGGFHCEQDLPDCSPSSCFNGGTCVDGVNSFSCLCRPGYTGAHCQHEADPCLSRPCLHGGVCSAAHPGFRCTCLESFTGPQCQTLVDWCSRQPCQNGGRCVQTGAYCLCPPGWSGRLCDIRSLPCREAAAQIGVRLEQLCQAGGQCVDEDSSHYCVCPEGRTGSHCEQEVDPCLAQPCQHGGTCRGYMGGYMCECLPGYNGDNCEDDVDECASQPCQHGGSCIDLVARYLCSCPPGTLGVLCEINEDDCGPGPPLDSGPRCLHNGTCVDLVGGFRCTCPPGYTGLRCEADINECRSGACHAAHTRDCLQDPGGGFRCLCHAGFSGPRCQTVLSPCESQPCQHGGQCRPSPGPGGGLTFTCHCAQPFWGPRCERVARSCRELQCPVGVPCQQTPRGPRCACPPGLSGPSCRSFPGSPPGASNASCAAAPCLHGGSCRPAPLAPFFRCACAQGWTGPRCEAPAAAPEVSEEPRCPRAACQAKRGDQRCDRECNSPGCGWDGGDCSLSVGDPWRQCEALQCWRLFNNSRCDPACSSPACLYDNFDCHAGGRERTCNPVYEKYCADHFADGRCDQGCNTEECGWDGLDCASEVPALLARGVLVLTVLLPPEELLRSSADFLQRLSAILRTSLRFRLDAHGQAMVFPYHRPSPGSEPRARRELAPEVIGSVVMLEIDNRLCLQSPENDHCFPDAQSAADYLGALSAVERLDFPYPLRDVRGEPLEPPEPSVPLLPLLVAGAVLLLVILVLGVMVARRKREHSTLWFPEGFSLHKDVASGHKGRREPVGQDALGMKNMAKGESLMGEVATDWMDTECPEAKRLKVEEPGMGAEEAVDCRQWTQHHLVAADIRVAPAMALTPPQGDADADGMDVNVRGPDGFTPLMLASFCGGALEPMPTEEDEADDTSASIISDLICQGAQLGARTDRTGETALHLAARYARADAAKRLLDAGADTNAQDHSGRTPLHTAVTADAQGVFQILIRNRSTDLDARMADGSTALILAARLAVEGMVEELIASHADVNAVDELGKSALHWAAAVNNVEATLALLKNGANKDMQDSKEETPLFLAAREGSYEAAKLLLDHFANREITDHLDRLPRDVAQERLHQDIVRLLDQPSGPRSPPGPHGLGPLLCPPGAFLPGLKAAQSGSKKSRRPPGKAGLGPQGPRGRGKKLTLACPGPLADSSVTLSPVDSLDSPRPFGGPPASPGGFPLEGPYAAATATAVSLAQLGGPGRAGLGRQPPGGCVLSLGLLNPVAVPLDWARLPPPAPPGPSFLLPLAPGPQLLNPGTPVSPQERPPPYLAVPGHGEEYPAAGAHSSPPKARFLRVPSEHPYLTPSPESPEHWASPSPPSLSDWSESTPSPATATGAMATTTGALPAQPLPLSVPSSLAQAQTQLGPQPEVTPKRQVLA
Assay [10] in a line: small-molecule microarray binders of probe aEGFR, primary screen, biochemical, biotinylated probe, 635/667 nm fluorescence (AID 1097).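 Further: probe is a biotinylated anti-EGFR antibody binding compounds printed on slides; score combines fluorescence near 667 nm and signal to noise of each spot.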 The note with it: higher = more signal.
Assay [11] deals with Plasmodium falciparum Sir2 (PF13_0152, Sir2A). Description: pfSir2 binders on small-molecule microarrays, primary screen, biochemical, small-molecule microarray, 635 nm fluorescence (AID 1098).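 Further: score merges spot fluorescence intensity with its signal-to-noise ratio.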 The note with it: small-molecule microarray binding, fluorescence 635 nm; higher = more signal.
The nature of assay [12]: small-molecule microarray binders of probe aDKK1, primary screen, biochemical, biotinylated probe, 635/667 nm fluorescence (AID 1099).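 Further: score merges 667nm spot fluorescence with signal to noise across triplicate slides; reference of the scale not given here.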 The note with it: higher = more signal.
The nature of assay [13]: small-molecule microarray binders of probe aCHRDL2, primary screen, biochemical, biotinylated probe, 635/667 nm fluorescence (AID 1100). The settings on record: higher = more signal.
A short description of assay [14]: splicing luciferase reporter signal modulators, primary screen, spliceosome inhibition project, cell-based, HEK293, splice +/- reporter (AID 1101).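 Further: HEK293 cells carrying a splicing-competent luciferase reporter gene; test concentration not given here.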 The settings on record: luminescence, 24 h, higher = more signal, called active from +8 up or from −8 down. (In a reporter assay the amount or activity of a reporter protein is the signal.)
Assay [15] addresses Fibroblast growth factor 10 (Homo sapiens) (UniProt O15520). Description: FGF10 binders on small-molecule microarrays, primary screen, biochemical, small-molecule microarray, 635 nm fluorescence (AID 1102). The note with it: FGF10 binding, fluorescence 635 nm, higher = more signal.
In assay [16] the test system is glycogen synthase kinase-3 (GSK3A per assay name; protocol says GSK3B). As to the kind of experiment: GSK3 binders on small-molecule microarrays, primary screen, biochemical, small-molecule microarray, 635 nm fluorescence, GSK3A (AID 1103). Further: the record names both GSK3A and GSK3B. The note with it: small-molecule microarray binding, fluorescence 635 nm; higher = more signal.
The target of assay [17] is Epidermal growth factor receptor (Homo sapiens) (UniProt P00533). Description: EGFR binders on small-molecule microarrays, primary screen, biochemical, small-molecule microarray, 635 nm fluorescence (AID 1104).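 Further: score merges 667 nm emission intensity with spot signal to noise over triplicate slides.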 The note with it: EGFR binding, higher = more signal.
Sequence of Epidermal growth factor receptor (Homo sapiens) (P00533 whole entry, looked up): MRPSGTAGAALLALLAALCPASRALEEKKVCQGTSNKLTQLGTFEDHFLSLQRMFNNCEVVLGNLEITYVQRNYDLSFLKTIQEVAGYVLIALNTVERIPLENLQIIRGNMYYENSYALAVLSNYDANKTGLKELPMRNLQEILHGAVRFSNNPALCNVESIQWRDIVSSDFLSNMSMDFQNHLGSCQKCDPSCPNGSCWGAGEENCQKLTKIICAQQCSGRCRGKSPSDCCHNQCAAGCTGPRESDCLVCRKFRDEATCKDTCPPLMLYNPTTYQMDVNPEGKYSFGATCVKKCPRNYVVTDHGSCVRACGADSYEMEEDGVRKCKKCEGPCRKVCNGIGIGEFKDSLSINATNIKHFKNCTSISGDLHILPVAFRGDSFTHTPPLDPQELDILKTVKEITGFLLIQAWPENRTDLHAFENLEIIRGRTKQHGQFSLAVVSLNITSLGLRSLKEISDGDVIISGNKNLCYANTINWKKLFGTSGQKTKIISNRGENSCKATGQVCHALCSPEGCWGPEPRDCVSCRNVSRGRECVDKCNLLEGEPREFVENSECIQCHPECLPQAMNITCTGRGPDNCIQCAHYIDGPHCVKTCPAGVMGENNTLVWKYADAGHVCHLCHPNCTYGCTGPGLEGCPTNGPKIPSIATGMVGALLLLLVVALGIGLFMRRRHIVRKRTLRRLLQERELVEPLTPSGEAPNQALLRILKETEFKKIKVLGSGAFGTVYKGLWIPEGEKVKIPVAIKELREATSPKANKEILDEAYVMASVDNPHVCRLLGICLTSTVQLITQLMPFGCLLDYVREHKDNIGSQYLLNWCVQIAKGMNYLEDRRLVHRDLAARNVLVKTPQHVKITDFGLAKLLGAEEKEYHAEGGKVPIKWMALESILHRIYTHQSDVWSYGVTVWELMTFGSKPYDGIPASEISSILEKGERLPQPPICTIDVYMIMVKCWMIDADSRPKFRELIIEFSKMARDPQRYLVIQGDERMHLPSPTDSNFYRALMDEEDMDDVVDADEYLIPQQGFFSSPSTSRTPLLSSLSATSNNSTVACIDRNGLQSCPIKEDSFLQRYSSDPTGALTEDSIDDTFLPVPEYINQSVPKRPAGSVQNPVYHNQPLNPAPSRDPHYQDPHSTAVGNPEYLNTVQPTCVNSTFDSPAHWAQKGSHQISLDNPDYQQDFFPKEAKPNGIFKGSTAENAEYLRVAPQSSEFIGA
Assay [18] addresses Follistatin-related protein 3 (Homo sapiens) (UniProt O95633). As to the kind of experiment: FSTL3 binders on small-molecule microarrays, primary screen, biochemical, small-molecule microarray, 635 nm fluorescence (AID 1105).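 Further: score merges emission near 667 nm and signal to noise per printed spot across three slides.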 The settings on record: FSTL3 binding, higher = more signal.
For assay [19], the target named is Dickkopf-related protein 1 (Homo sapiens) (UniProt O94907). Description: DKK1 binders on small-molecule microarrays, primary screen, biochemical, small-molecule microarray, 635 nm fluorescence scan (AID 1106).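 Further: score merges emission near 667 nm with signal to noise over three replicate slides.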 The settings on record: DKK1 binding, higher = more signal.
Sequence of Dickkopf-related protein 1 (Homo sapiens) (O94907 whole entry, looked up): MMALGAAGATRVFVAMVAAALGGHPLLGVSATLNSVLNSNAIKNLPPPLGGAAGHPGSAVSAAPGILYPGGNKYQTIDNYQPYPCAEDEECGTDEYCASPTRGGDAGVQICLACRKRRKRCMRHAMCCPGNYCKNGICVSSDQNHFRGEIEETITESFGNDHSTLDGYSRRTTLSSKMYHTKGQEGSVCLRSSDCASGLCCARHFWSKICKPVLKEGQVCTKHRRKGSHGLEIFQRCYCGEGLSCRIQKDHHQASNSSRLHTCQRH
For assay [20], the system named is Inhibin beta A chain (activin A). Description: INHBA (activin A) binders on microarrays, primary screen, biochemical, small-molecule microarray, 635 nm fluorescence scan (AID 1107).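 Further: mouse activin A protein probed at 4.33 µg/mL on printed slides; score merges bound-protein fluorescence near 667 nm with spot signal-to-noise.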 The note with it: small-molecule microarray binding, higher = more signal.

Structures are written as SMILES. The source made the active and inactive calls.

Sequence of Torsin-1A-interacting protein 2 (Homo sapiens) (Q8NFQ8 whole entry, looked up): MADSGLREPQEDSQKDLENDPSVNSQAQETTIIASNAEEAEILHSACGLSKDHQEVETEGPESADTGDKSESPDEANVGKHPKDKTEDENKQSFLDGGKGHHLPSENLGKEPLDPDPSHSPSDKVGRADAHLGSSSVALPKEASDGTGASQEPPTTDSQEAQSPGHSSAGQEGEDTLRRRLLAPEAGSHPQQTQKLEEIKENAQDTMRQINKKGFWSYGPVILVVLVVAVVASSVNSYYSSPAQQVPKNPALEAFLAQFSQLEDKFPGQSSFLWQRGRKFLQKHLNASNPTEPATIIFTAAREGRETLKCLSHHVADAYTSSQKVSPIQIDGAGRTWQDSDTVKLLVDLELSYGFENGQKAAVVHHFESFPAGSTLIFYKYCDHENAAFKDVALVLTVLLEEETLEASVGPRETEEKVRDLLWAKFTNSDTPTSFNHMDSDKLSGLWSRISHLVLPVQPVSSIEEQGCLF
Sequence of Fibroblast growth factor 10 (Homo sapiens) (O15520 whole entry, looked up): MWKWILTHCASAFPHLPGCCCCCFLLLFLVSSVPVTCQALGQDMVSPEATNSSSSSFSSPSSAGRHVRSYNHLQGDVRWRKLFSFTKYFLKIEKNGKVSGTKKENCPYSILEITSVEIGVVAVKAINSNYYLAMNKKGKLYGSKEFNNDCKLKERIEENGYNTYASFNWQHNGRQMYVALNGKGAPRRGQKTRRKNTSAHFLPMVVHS
Sequence of Follistatin-related protein 3 (Homo sapiens) (O95633 whole entry, looked up): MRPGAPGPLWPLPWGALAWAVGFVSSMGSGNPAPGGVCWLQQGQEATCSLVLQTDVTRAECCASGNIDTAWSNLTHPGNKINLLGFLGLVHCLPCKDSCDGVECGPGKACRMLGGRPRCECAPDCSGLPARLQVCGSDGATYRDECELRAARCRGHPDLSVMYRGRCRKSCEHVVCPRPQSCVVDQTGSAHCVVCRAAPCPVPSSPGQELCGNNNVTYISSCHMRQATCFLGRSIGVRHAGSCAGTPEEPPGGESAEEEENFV

For `COC(=O)C1=CC(CCCO)=CC(C2CC2)N(Cc2cccc(OC(F)(F)F)c2)C=C1C(=O)OC` (stereo not given), the composite z-score in assay [1] is 1.13; in [5], 2.82; in assay [7] it was 0.0386; in assay [8], -0.273; in assay [9] it was 0.749; in assay [10], -0.0353. In addition, the composite z-score is 1.19 in assay [11]; 0.0765 in assay [12]; 0.234 in assay [13]; 0.107 in [15]; -0.363 in assay [16]; -0.659 in assay [17]. Moreover, the composite z-score was 0.315 in assay [18], -0.59 in [19] and 0.674 in assay [20]. The z-score in assay [2] is -2.46 (inactive); in assay [3] it was -1.06 (inactive); in assay [4], -2.24 (inactive); in assay [6] it was -2.57 (inactive); in [14], 0.449 (inactive).
For the compound `C=C(CCCC)C(=O)CC[C@H](OC(C)=O)c1ccccc1OCCO`, the composite z-score in [1] is 1.19; in assay [5], 0.383; in assay [7], -0.12; in assay [8], 0.0384; in assay [9], 0.67; in assay [10] it was -0.177. Besides, the composite z-score in [11] is 1.51; in assay [12], -0.179; in assay [13] it was -0.123; in [15] it was 0.633; in assay [16], -0.783; in [17], 0.333. In addition, the composite z-score in assay [18] was determined as 0.467; in assay [19], 0.513; in assay [20], 0.491. Also, the z-score in assay [2] is 0.489 (inactive); in assay [3], -2.03 (inactive); in assay [4], -0.438 (inactive); in assay [6], 0.733 (inactive); in assay [14], 1.77 (inactive).
As to `COC(=O)c1ccc([C@H](NC(=O)c2ccccc2)[C@]2(C)C[C@H]2C2CCCCC2)cc1`, the composite z-score is 0.0232 in assay [1]; 3.03 in assay [5]; 0.223 in assay [7]; -0.178 in assay [8]; 1.05 in assay [9]; -0.116 in assay [10]. Besides, the composite z-score in assay [11] is 0.135; in [12], 0.343; in assay [13], 1.24; in assay [15], 0.225; in [16], 0.0377; in assay [17], -0.133. Further, the composite z-score in [18] was 0.4; in assay [19], -0.532; in assay [20], 0.795. For the same compound, the z-score in [2] is 0.696 (inactive); in assay [3] it was 1.52 (inactive); in assay [4], -1.23 (inactive); in [6], -1.38 (inactive); in [14], 0.736 (inactive).
With `C=CCC(OC(C)=O)[C@@H]1[C@@H](N(Cc2cc3ccccc3o2)C(=O)Cc2ccc(OC)cc2)c2cc(OCCCO)ccc2N1C(=O)Cc1ccc(OC)cc1` (stereo not given in full), the composite z-score was 0.0873 in [1]; 0.0103 in assay [5]; -0.0757 in [7]; 0.312 in [8]; -0.293 in assay [9]; -0.108 in [10]. Further, the composite z-score in assay [11] is -0.193; in assay [12], -0.0082; in [13], 0.246; in assay [15], 0.233; in assay [16] it was -0.238; in [17], 0.157. Also, the composite z-score was -0.0138 in assay [18], 0.214 in assay [19] and 1.3 in assay [20]. Besides, the z-score in assay [2] is -0.484 (inactive); in [3] it was 0.142 (inactive); in assay [4] it was -0.197 (inactive); in assay [6], -0.847 (inactive); in [14], -0.782 (inactive).
For the compound `O=C1O[C@@H](c2ccccc2)[C@@H](c2ccccc2)N2[C@@H](c3ccc(O)cc3)[C@]3(C(=O)Nc4ccc(C#CC5=CCCCC5)cc43)[C@@H](C(=O)N3CCCCCCC3)[C@H]12`, the composite z-score amounted to 1.54 in assay [1]; 3.44 in assay [5]; 1.22 in assay [7]; 1.16 in assay [8]; 1.02 in [9]; 0.465 in assay [10]. The composite z-score in assay [11] was found to be 1.6; in assay [12], 1.53; in assay [13], 1.25; in assay [15] it was 0.66; in [16], 1.29; in assay [17], 0.623. In addition, the composite z-score was 1.35 in assay [18], 0.485 in assay [19] and 1.79 in [20]. The z-score is -1.67 (inactive) in assay [2]; -0.604 (inactive) in assay [3]; 0.694 (inactive) in [4]; 1.09 (inactive) in [6]; -1.28 (inactive) in assay [14].

The record behind these values is PubChem BioAssay.
